# TROY NFkB inh: TROY signaling inhibition; Q293 LMP1-TROYcd NF-kB luciferase reporter, 4 h; inhibition, % at 10 µM; 360,000 compounds, 0.98% hits; AID 1347056;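 active = compounds whose plate-normalised and pattern-corrected inhibition of the luciferase reporter signal at the single screening dose is 50% or more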
# LGR2 inh: Drosophila LGR2 receptor signaling inhibition; inhibition, % at 9.99 µM; AID 720647; HEK293 LGR2, CRE-luciferase, bursicon-stimulated, 4 h; 380,000 compounds, 0.35% hits;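 active = drop in luminescence signal, shown as inhibition above about 50% in the replicate tests, limit read from the data, passing the limit was not always enough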;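 note: agonist challenge used bursicon conditioned medium at about half maximal strength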
# TWEAK Fn14 block: TWEAK-Fn14 signaling inhibition | AID 1159606 | 360,000 compounds, 2% hits | inhibition, % at 10 µM | TWEAK-stimulated Fn14 reporter cells, luciferase luminescence, 8 h; in the data active = inhibition above about 50%
# HSP90 refold inh: HSP90 refolding inhibition in rabbit reticulocyte lysate; luciferase refolding luminescence, 3 h; 290,000 compounds, 0.91% hits; AID 1789; inhibition, % at 5.6 µM;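 active = inhibition above the screen-wide mean plus 3 SD, computed separately per campaign, cut at about 16% in these data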;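 note: 0% = DMSO wells and 100% = 60 µM geldanamycin wells; inhibitors lower the luminescence because luciferase stays unfolded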
# * = called active by the depositor; ? = inconclusive; · = not tested or not shown. Only some compounds are listed: those with a hit (about 2.2% of all), similar ones and a draw of the others.
SMILES,TROY NFkB inh,LGR2 inh,TWEAK Fn14 block,HSP90 refold inh
O=C(/C=C/c1ccccc1)c1ccccc1,-22,-63,-6,3
CS(=O)c1nc(-c2ccc(Br)cc2)cc(-c2ccccc2)c1C#N (stereo not drawn),74*,97*,56*,2
CCCc1nnc(NC(=O)C(=O)NCCN(CC)CC)s1,54*,·,19,1
COc1ccccc1-c1c(C#N)c(N)nc2c1CCc1ccccc1-2,54*,21,73*,4
O=C(Nc1ccc(S(=O)(=O)N2CCc3ccccc32)cc1)c1ccc2c(c1)OCO2,1,·,58*,0
Cc1ccc(SSc2cc(C)ccc2N)c(N)c1,43,-57,58*,·
O=C(Cn1ncc(N2CCOCC2)c(Cl)c1=O)c1ccc(Cl)cc1,-23,3,-9,-1
COc1ccc(S(=O)(=O)N(C)C[C@H]2OCCCC[C@H](C)Oc3ccc(NS(C)(=O)=O)cc3C(=O)N([C@H](C)CO)C[C@@H]2C)cc1,·,0,·,·
COC(=O)c1cc(OC)c(OC)cc1NCC(=O)Nc1ccc(OC)c(OC)c1,8,-13,-19,0
COc1ccccc1C(=O)N1C[C@@H]2[C@H](c3ccccc31)[C@H](CO)N2CC1CCOCC1,·,-4,·,·
O=C(CSc1nc(O)cc(=O)n1-c1ccccc1)Nc1nc2ccccc2s1,64*,-18,41,0
Oc1ccc(-c2n[nH]c(C(F)(F)F)c2-c2ccccc2)c(O)c1,31,4,56*,1
COc1ccc(NC(=O)Nc2ccc3c(c2)C(=O)N([C@H](C)CO)C[C@H](C)[C@@H](CN(C)S(=O)(=O)c2ccc(Cl)cc2)OCCCC[C@H](C)O3)cc1,·,-16,·,·
Fc1ccccc1/C=C/c1ccc2ccccc2n1,59*,90*,89*,6
CN(C)CC#Cc1ccc([C@@H]2[C@@H](CO)N3C(=O)CN(C(=O)Cc4cccnc4)C[C@@H]23)cc1,·,-12,·,·
Cc1cc2c(=O)oc(-c3ccc(F)cc3)nc2s1,-16,35,53*,0
CCOc1ccc(Br)cc1S(=O)(=O)Nc1cccc(S(=O)(=O)N(C)c2ccccc2)c1,77*,19,45,7
Cc1csc(=NC(=O)c2ccccc2)n1C,-32,·,2,11
CC(C)CC#Cc1cnc2c(c1)C(=O)N([C@@H](C)CO)C[C@H](C)[C@@H](CN(C)C(=O)Nc1ccccc1F)O2,·,-17,·,·
O=C(/C=C\Nc1ccc2c(c1)OCO2)c1cccs1,-55,-68,30,1
COCCNC(=O)Cn1nc(-c2ccccc2F)ccc1=O,6,4,51*,2
Cn1c(C(=O)OCC(=O)NCc2cccs2)cc2sccc21,-32,-19,0,-1
O=C(OCC(=O)c1cccs1)c1ccccc1,-65,·,-14,-3
CC(C)C#Cc1ccc([C@H]2[C@@H](CO)N(C(=O)c3ccccn3)[C@H]2C#N)cc1,·,3,·,·
CCOc1ccc(/C=N/NS(=O)(=O)c2ccc(C)cc2)cc1OC,15,-22,-7,-2
SMILES,TROY NFkB inh,LGR2 inh,TWEAK Fn14 block,HSP90 refold inh
COc1ccc([C@@]23Oc4cc(OC)cc(OC)c4[C@]2(O)[C@H](O)[C@H](C(=O)N(C)C)[C@H]3c2ccccc2)cc1,34,99*,87*,·
Cc1ccc(NC2CCCN(C(=O)C3CCCCC3)C2)cc1C (stereo not drawn),-21,-3,69*,-3
CN(C)C=NC(=O)c1[nH]c2ccc(Cl)cc2c1-c1ccccc1,43,-3,69*,7
CCN1[C@H](C(=O)Nc2nccs2)[C@@H](CO)[C@@H]2Cn3c(ccc(/C=C/c4ccccc4)c3=O)[C@@H]21,·,14,·,·
CS(=O)(=O)c1nc(-c2ccc(F)cc2)cc(C(F)(F)F)n1,52*,37,86*,2
COc1cc(NC(=O)Cn2nc(C(F)(F)F)c3c2CCCC3)cc(OC)c1OC,·,·,66*,0
C[C@H](NC(=O)C[C@@H]1C[C@@H]2c3cc(NC(=O)CN(C)C)ccc3O[C@@H]2[C@H](CO)O1)c1ccccc1,·,-1,·,·
NCC[C@@H]1CC[C@@H](NC(=O)c2ccccc2F)[C@H](CO)O1,·,5,·,·
COc1ccc(-c2nc3ccccc3nc2-c2ccccc2)cc1,1,16,-2,2
C/C(=N\Nc1ccc(Cl)c(C(=O)O)c1)c1cccs1,-2,-21,-4,-2
Cc1ccccc1NCc1ccc(O)c2ncccc12,21,14,59*,-1
C[C@@H]1CN([C@@H](C)CO)C(=O)Cc2cc(NC(=O)Nc3ccccc3)ccc2O[C@H]1CN(C)Cc1ccc(C(F)(F)F)cc1,·,20,·,·
COC(=O)c1c(-c2cccc3ccccc23)csc1NC(=O)Cc1ccc(OC)c(OC)c1,40,·,75*,10
COc1ccc2c3c(n(C)c2c1)[C@H](CO)N(C(=O)C1CCCCC1)CC31CCN(C(=O)Nc2cccc(F)c2)CC1,·,-8,·,·
CO[C@@H]1CN(C)C(=O)c2ccc(NC(=O)C3CCOCC3)cc2OC[C@@H](C)N(Cc2cccnc2)C[C@@H]1C,·,-15,·,·
CCOC(=O)/C(C#N)=C/c1c[nH]c2ccccc12,-65,-44,-10,3
Cc1cc(C(=O)COC(=O)c2cccnc2Cl)c(C)n1C,4,?,76*,·
CCCC1Cc2c(sc3nc(SC)nc(N)c23)CO1 (stereo not drawn),-24,·,68*,0
O=C1c2ccccc2C2=Nc3ccccc3SC(c3cccc(F)c3)C12 (stereo not drawn),71*,21,48,-1
Cc1nc(Sc2nnnn2C)c2c3c(sc2n1)CCC3,23,·,78*,3
C[C@H](CO)N1C[C@H](C)[C@H](CN(C)Cc2ccncc2)Oc2cc(C3=CCCCC3)ccc2S1(=O)=O,·,7,·,·
CCCn1nc([N+](=O)[O-])c(C(C#N)c2nc3ccccc3o2)c(Cl)c1=O (stereo not drawn),57*,17,-44,0
C[C@H]1CCCCO[C@H](CN(C)C(=O)NC2CCCCC2)[C@@H](C)CN([C@@H](C)CO)C(=O)c2cc(NS(=O)(=O)c3cccs3)ccc2O1,·,21,·,·
S=c1[nH]nc(C2CCCCC2)n1/N=C/c1ccncc1,14,21,82*,0
Cc1cccc(N2C(=O)CC(N3CCC(c4nc5ccccc5[nH]4)CC3)C2=O)c1 (stereo not drawn),-1,·,5,4
SMILES,TROY NFkB inh,LGR2 inh,TWEAK Fn14 block,HSP90 refold inh
CC(=O)Oc1ccc(-c2nc3ccccc3c(=O)o2)cc1,-28,15,6,3
O=C1c2ccccc2C(=O)C1c1ccnc2ccccc12,42,·,100*,2
COc1cccc(-c2csc(NC(=O)Nc3ccccc3)n2)c1,58*,-10,86*,4
Cc1cccc2sc(NNC(=O)c3ccc(S(=O)(=O)N4CC(C)CC(C)C4)cc3)nc12 (stereo not drawn),51*,46,64*,6
COC(=O)N1C(=O)[C@](c2ccccc2)(C2CCCC2)N1C(=O)OC,30,20,47,-1
CC(C)NC(=O)N(C)C[C@H]1Oc2ccc(NC(=O)CCN3CCOCC3)cc2CC(=O)N([C@H](C)CO)C[C@@H]1C,·,7,·,·
COc1ccc(Nc2oc(COc3ccc(C)cc3)nc2C#N)cc1,-3,·,69*,-2
Cc1cc(C)c2c(N)c(-c3nc4ccccc4[nH]3)sc2n1,-19,·,-15,-4
COC(=O)C(=Cc1ccccc1[N+](=O)[O-])C(=O)OC,11,4,69*,3

# Source: PubChem BioAssay
